Laboratory results as given in PubChem BioAssay (Tox21).
Records with an inconclusive call do not appear. Entries that show only a call come without a potency. Unmarked numbers belong to inactive results. The source made the active and inactive calls. Calls follow the shape of the dose curve; as a rule, active = well fitted curve in the direction sought with a large enough effect in the repeat runs; inconclusive = weak or mixed curves; inactive = no such curve, though single readings can be large; an effect the other way counts as inactive or inconclusive.

Experiments:
[1] = biological target: Cytochrome P450 2C19 (Homo sapiens) (UniProt P33261); assay: Cytochrome P450 Family 2 Subfamily C Member 19 (CYP2C19) small molecule antagonists: luciferase reporter qHTS assay (AID 1671197); also: nearly all actives have a fitted effect of over 65% in size; also: potency is read from the fitted curve at half-maximal effect; as to activity change, negative = inhibition: series mostly up to about 120 µM
Method in brief: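 CYP2C19 P450-Glo, 1536-well qHTS. Cpd + enzyme/proluciferin substrate 10 min RT; + NADPH regen, 37C 1 h; stop with luciferin detection reagent, 20 min RT, luminescence (RLU). Pos ctrl ketoconazole.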

[2] = biological target: Cytochrome P450 1A2 (Homo sapiens) (UniProt P05177); assay: Cytochrome P450 Family 1 Subfamily A Member 2 (CYP1A2) small molecule antagonists: luciferase reporter qHTS assay (AID 1671199); also: nearly all actives have a fitted effect of over 50% in size; also: potency is read from the fitted curve at half-maximal effect; as to activity change, negative = inhibition: series mostly up to about 120 µM
Method in brief: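 Luminescence readout (relative luminescence units) after luciferin detection reagent, 20 min RT. Preceded by 1 h room-temperature CYP1A2 reaction with NADPH regeneration solution following 10 min compound preincubation with enzyme and proluciferin substrate. Furafylline positive control.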

[3] = biological target: Voltage-gated inwardly rectifying potassium channel KCNH2 (Homo sapiens) (UniProt Q12809); assay: Human Ether-a-go-go-Related Gene (hERG) channel small molecule antagonists: fluorescence cell-based qHTS assay (AID 1671200); also: nearly all actives have a fitted effect of over 50% in size; also: potency is read from the fitted curve at half-maximal effect;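 as to activity change, negative = inhibition: hERG-expressing U2OS cells given a thallium stimulus after FluxOR II dye loading; series mostly up to about 77 µM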
Method in brief: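 In this thallium-flux screen, overnight-cultured U2OS cells bearing the channel are dye-loaded in darkness for an hour, rested 10 min at room temperature, and then monitored kinetically at 480/540 nm for two minutes post-stimulus.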

[4] = biological target: Cytochrome P450 3A4 (Homo sapiens) (UniProt P08684); assay: Cytochrome P450 Family 3 Subfamily A Member 4 (CYP3A4) small molecule antagonists: luciferase reporter qHTS assay (AID 1671201); also: series mostly up to about 120 µM; nearly all actives have a fitted effect of over 50% in size
Method in brief: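 CYP3A4 activity was followed with a P450-Glo proluciferin substrate. Test compounds in DMSO were preincubated 10 min; NADPH regeneration then ran 1 h, and light output was read 20 min after detection reagent.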

[5] = biological target: Cytochrome P450 2C9 (Homo sapiens) (UniProt P11712); assay: Cytochrome P450 Family 2 Subfamily C Member 9 (CYP2C9) small molecule antagonists: luciferase reporter qHTS assay (AID 1671198); also: potency is read from the fitted curve at half-maximal effect; nearly all actives have a fitted effect of over 50% in size
Method in brief: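 Enzyme-substrate mix preincubated with compound 10 min at room temperature; reaction started with NADPH regeneration solution, 1 h 37C. Luminescent luciferin product read after 20 min detection reagent.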

Chain of Voltage-gated inwardly rectifying potassium channel KCNH2 (Homo sapiens) (Q12809 whole entry, looked up): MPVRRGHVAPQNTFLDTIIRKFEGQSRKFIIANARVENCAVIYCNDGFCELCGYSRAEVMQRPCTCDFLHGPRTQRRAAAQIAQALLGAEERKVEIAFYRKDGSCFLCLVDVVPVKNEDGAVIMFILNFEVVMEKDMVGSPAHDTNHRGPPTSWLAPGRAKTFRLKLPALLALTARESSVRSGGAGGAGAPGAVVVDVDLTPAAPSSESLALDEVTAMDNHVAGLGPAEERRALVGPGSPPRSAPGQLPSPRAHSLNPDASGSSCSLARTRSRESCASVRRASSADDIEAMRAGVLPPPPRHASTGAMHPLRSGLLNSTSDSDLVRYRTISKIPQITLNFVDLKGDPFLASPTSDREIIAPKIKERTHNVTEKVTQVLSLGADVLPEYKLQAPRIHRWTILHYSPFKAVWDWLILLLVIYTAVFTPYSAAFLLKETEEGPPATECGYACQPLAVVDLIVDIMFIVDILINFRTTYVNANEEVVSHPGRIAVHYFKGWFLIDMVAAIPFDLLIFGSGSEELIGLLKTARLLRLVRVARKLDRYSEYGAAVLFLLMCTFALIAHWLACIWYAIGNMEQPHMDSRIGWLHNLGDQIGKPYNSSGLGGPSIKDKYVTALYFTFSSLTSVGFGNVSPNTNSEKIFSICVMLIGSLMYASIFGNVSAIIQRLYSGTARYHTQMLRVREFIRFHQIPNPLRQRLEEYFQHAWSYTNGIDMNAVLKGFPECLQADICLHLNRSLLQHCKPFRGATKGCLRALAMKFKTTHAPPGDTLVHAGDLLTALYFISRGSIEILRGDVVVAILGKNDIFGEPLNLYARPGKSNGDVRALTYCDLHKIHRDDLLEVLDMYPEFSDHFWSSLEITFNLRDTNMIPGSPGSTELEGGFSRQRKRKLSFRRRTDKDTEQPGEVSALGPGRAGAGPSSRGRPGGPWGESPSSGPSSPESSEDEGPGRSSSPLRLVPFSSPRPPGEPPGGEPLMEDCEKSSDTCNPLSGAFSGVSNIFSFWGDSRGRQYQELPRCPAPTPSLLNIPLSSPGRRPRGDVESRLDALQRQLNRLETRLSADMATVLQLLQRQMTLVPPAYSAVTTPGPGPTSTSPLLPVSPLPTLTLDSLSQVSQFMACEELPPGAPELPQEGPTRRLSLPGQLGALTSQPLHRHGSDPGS
Chain of Cytochrome P450 2C19 (Homo sapiens) (P33261 whole entry, looked up): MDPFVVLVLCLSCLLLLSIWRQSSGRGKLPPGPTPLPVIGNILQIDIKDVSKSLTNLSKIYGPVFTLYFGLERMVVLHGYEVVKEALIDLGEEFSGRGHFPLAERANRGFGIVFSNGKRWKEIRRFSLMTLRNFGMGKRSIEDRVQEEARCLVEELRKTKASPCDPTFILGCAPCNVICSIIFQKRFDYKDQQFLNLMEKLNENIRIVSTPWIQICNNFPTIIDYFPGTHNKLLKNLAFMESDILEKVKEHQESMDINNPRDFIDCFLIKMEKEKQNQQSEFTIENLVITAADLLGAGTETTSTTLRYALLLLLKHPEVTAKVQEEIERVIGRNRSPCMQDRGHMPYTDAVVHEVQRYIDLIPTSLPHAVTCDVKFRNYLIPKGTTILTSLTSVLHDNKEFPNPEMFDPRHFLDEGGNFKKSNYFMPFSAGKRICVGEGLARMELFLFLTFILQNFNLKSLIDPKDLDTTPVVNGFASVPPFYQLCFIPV
Chain of Cytochrome P450 1A2 (Homo sapiens) (P05177 whole entry, looked up): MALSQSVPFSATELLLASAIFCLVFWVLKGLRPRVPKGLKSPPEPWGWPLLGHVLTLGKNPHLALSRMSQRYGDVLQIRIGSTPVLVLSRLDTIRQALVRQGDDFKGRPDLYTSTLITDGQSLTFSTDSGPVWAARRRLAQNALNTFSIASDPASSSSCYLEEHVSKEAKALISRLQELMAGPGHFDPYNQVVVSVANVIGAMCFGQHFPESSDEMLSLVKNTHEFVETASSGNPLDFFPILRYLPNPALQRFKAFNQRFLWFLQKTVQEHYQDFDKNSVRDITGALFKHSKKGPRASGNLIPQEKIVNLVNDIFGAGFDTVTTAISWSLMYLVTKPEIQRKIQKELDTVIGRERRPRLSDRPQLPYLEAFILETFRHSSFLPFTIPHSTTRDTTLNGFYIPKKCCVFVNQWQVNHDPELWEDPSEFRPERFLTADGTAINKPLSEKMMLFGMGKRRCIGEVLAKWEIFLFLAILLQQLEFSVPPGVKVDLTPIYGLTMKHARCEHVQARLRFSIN
Chain of Cytochrome P450 3A4 (Homo sapiens) (P08684 whole entry, looked up): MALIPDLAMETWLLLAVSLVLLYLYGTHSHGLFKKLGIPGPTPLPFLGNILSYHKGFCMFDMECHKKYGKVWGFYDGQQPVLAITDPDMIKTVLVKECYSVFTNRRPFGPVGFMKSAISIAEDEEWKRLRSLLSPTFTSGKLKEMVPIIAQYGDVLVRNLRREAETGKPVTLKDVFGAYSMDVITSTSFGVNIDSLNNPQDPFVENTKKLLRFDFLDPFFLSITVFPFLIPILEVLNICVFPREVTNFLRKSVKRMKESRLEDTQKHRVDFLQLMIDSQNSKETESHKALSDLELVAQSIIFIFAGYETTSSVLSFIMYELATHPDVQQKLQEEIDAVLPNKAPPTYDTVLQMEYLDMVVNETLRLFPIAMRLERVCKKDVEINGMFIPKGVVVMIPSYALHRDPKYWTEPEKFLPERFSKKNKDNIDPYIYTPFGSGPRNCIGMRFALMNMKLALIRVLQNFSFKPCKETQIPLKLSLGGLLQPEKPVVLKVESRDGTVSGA
Chain of Cytochrome P450 2C9 (Homo sapiens) (P11712 whole entry, looked up): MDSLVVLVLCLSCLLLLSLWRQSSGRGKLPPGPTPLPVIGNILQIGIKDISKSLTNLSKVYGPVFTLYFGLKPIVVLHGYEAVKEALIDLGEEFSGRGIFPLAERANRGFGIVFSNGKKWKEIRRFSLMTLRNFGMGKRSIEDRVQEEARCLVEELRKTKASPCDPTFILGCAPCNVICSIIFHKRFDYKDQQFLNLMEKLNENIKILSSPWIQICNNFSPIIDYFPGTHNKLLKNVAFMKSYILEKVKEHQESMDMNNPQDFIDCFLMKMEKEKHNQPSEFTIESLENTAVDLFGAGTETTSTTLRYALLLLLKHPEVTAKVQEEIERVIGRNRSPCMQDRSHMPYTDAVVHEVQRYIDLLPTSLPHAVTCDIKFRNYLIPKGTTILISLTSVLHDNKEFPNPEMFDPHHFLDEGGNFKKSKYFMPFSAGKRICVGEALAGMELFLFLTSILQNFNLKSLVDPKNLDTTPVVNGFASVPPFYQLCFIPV

CC(=O)N[C@H]1[C@H]([C@H](O)[C@H](O)CO)OC(C(=O)O)=C[C@@H]1N=C(N)N
Potency [1]: inactive | Potency [2]: inactive | Potency [3]: inactive | Potency [4]: inactive

CC(C)c1ccc2ncccc2c1
Potency [1]: inactive | Potency [2]: 63.3 µM (active) | Potency [3]: inactive | Potency [4]: inactive

CCOC(=O)C1=NOC(c2ccccc2)(c2ccccc2)C1
Potency [1]: 20 µM (active) | Potency [5]: 7.1 µM (active) | Potency [4]: inactive

CO[C@@]1(NC(=O)CSC[C@@H](N)C(=O)O)C(=O)N2C(C(=O)O)=C(CSc3nnnn3C)CS[C@@H]21
Potency [1]: inactive | Potency [2]: inactive | Potency [3]: inactive | Potency [4]: inactive

C[N+]1(CC2COC(c3ccccc3)(c3ccccc3)O2)CCCCC1 (stereo not drawn)
Potency [1]: inactive | Potency [2]: inactive | activity change, negative = inhibition [3]: -15.6% [at 15.8 µM] | activity change, negative = inhibition [4]: -9.22% [at 23.6 µM]

CCCCOCCOC(=O)COc1cc(Cl)c(Cl)cc1Cl
Potency [1]: 35.6 µM (active) | Potency [2]: 39.9 µM (active) | Potency [3]: 24.5 µM (active) | Potency [4]: inactive

CN1CC(=O)N/C1=N/C(=O)Nc1cccc(Cl)c1
Potency [1]: inactive | Potency [2]: 20.4 µM (active) | Potency [3]: inactive | Potency [4]: inactive

CC(=O)c1ccccc1[N+](=O)[O-]
Potency [1]: inactive | Potency [2]: 39.2 µM (active) | Potency [3]: inactive | Potency [4]: inactive

CCCc1nn(C)c2c(=O)[nH]c(-c3cc(S(=O)(=O)N4CCN(C)CC4)ccc3OCC)nc12
Potency [1]: inactive | Potency [2]: inactive

CC1=CC(=O)[C@H]2C[C@@H]1C2(C)C
Potency [1]: inactive | Potency [2]: inactive | Potency [3]: inactive | Potency [4]: inactive

CC1=CCC(O)(C(C)C)CC1 (stereo not drawn)
Potency [1]: inactive | Potency [2]: inactive | Potency [4]: inactive

CCC(=O)OCc1ccccc1
Potency [1]: inactive | Potency [3]: inactive | Potency [4]: inactive

CC(CC=O)CC(C)(C)C (stereo not drawn)
Potency [1]: inactive | Potency [2]: inactive | Potency [3]: inactive | Potency [4]: inactive

Cc1ncc([C@@H](CCCCCCc2ccc3c(n2)NCCC3)CC(=O)O)cn1
Potency [1]: inactive | Potency [3]: inactive | Potency [4]: inactive

Cc1cccc(C)c1NC(=O)CC12CCCN1CCC2
Potency [1]: inactive | Potency [2]: inactive | Potency [4]: inactive

COc1cccc(OC)c1C(=O)N[C@@H]1C(=O)N2[C@@H]1SC(C)(C)[C@@H]2C(=O)O
Potency [1]: inactive | Potency [2]: inactive | Potency [4]: inactive

CC[N+](C)(CC)CCOC(=O)C1c2ccccc2Oc2ccccc21
Potency [1]: inactive | Potency [4]: inactive

CNC(=O)Nc1ccc(Cl)c(Cl)c1
Potency [1]: 28.3 µM (active) | Potency [3]: inactive

CC(COc1ccccc1)NN (stereo not drawn)
Potency [1]: inactive | Potency [2]: inactive | Potency [4]: inactive
